Several values for one entry are separate records, joined by “and”; a condition that tells them apart may be missing. Identical values can stand only once. The panel holds about 83,000 compounds, 20% with a hit somewhere; the sample as a whole holds those more often.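 Values shown are percent growth following 48 h exposure of cells in 96-well plates to a single concentration of compound; below 10 was considered active.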 Activity calls are given as the source filed them.

We go through 39 molecules from PubChem BioAssay (NCI).

This test has as its system HCT-15 colon. Description: NCI-60 one-dose screen, 48 h (100 = growth as untreated, 0 = no growth, -100 = all killed). Conditions: 10 µM unless noted.
As to `O=C(O)C1(C(=O)O)CCC1.[NH2-].[NH2-].[Pt+2]`, the growth is 102% (inactive) and 103% (inactive).

As for `CC1(C)[C@@H](OC(=O)CCC(=O)O)CC[C@]2(C)[C@H]3C(=O)C=C4[C@@H]5C[C@@](C)(C(=O)O)CC[C@]5(C)CC[C@@]4(C)[C@]3(C)CC[C@@H]12`, the growth was 101% (inactive) and -39.6% (active).

In the case of `CCNC(=O)Nc1ccc(-c2nc3c(c(N4CCOC[C@@H]4C)n2)CCN(C2COC2)C3)cc1`, the growth was 60.3% (inactive) and 15.9% (inactive).

On to `O=C1C2=C(C(=O)c3ccccc31)C(O)(S(=O)(=O)O)C(O)(S(=O)(=O)O)C1N=CC=CC21` (centres undefined), for which the growth is 32.3% (inactive) and 38.7% (inactive).

For the molecule `COc1ccc2c(=O)cc(-c3ccccc3)[nH]c2c1`, the growth is 22.6% (inactive) and 19.2% (inactive).

Take `COc1cc(Nc2nc3ccccc3nc2NS(=O)(=O)c2ccc(NC(=O)c3ccc(C)c(OC)c3)cc2)cc(OC)c1`: the growth is 60.3% (inactive) and 13.4% (inactive).

Take `COc1cc(-c2nccc3cc4c(cc23)OCO4)cc(OC)c1OC`: the growth was 22.1% (inactive) and 27.9% (inactive).

As for `CCN(CC)CCC(CNc1ccnc2cc(Cl)ccc12)c1ccc(OC)cc1` (centres undefined), the growth was 42.6% (inactive) and 30.8% (inactive).

As to `CC(=O)Nc1ccc(O)cc1`, the growth is 103% (inactive) and 109% (inactive) and 105% (inactive).

For the molecule `c1ccc2c(CC3=NCCN3)cccc2c1`, the growth is 104% (inactive) and 106% (inactive).

In the case of `Cc1nn(-c2ccc(Cl)cc2)c2ncnc(N/N=C/c3ccccc3O)c12`, the growth is 31.9% (inactive) and 27.1% (inactive).

Regarding `CCN(CC)C(=S)SSC(=S)N(CC)CC`, the growth is 81.4% (inactive) and 109% (inactive).

For `Nc1nc(SC/C=C/CCl)c2[nH]cnc2n1`, the growth was 104% (inactive) and 94.2% (inactive).

As to `CC1CCCC(=O)O1` (centres undefined), the growth is 94.8% (inactive) and 99.7% (inactive).

Take `c1ccc(NCc2ccc3c(c2)OCO3)cc1`: the growth was 108% (inactive) and 93% (inactive).

Regarding `CN(Cc1ccccc1)Cc1ccccc1`, the growth was 103% (inactive).

`O=[N+]([O-])c1ccc(N/N=C\c2cc(Br)ccc2O)nc1`: the growth is 21.6% (inactive) and 31.2% (inactive).

On to `O=C(Nc1ccc(Br)cc1)c1cc(Br)ccc1O`, for which the growth was 15.2% (inactive) and 15.6% (inactive).

As for `CN(C)c1ccc(C(=C2C=CC(=[N+](C)C)C=C2)c2ccccc2Cl)cc1`, the growth is 6.9% (active) and -30.6% (active).

On to `O=C(Cc1cccc2ccccc12)N/N=C/c1ccc2c(c1)CCC2`, for which the growth was 56.6% (inactive).

Regarding `O=C(O)C1C2C=CC(C2)C1C(=O)O` (centres undefined), the growth is 106% (inactive) and 101% (inactive).

`COc1cc(C(=O)c2ccc3c(c2)OCO3)cc(OC)c1OC`: the growth was 15.6% (inactive) and 27.4% (inactive).

In the case of `O=C(CCc1ccc(O)cc1)N/N=C/c1cc(Br)ccc1O`, the growth is 28.7% (inactive).

Regarding `CC(=O)Oc1cc(C(=O)O)cc(OC(C)=O)c1OC(C)=O`, the growth was 107% (inactive) and 101% (inactive).

Regarding `Cn1c(=O)c2[nH]c(CCCCCCCCc3nc4ccccc4[nH]3)nc2n(C)c1=O`, the growth was 80.1% (inactive) and 96.1% (inactive).

Take `O=C1c2ccccc2C(=O)N1/N=C/c1ccc2c(c1)OCO2`: the growth is 98.2% (inactive).

As to `S=C1SCN(Cc2ccccc2)CN1Cc1ccccc1`, the growth was 39.8% (inactive).

With `Cc1ccc(-c2noc(CC(=O)c3ccc([N+](=O)[O-])cc3)n2)cc1`, the growth was 98.3% (inactive).

As to `Oc1ccc(/C=C/c2ccccc2)cc1`, the growth is 67.1% (inactive) and 68.2% (inactive).

For the molecule `CC(=O)C(/C=N/C(N)=O)=C(/C)O`, the growth was 104% (inactive).

For `COC(=O)c1nc(N)nc(C(=O)OC)c1C(=O)c1ccc(OC)cc1`, the growth was 107% (inactive) and 42% (inactive).

In the case of `Cc1cc(O)c2c(c1)C(=O)c1cc(O)cc(O)c1C2=O`, the growth is 98.9% (inactive) and 92.2% (inactive).

In the case of `C#CCN(C)Cc1ccccc1`, the growth is 104% (inactive) and 103% (inactive).

As for `CCN(CC)CCCC(C)Nc1ccnc2cc(Oc3ccccc3)ccc12` (centres undefined), the growth is 52.7% (inactive) and 54.5% (inactive).

Take `COc1ccccc1NC(=O)OCC#CCOC(=O)Nc1ccccc1OC`: the growth was 114% (inactive) and 88.6% (inactive).

Take `Cc1cc(O)c(C(C)C)cc1S(=O)(=O)O` (tested in a mixture with another compound): the growth is 96.7% (inactive) and 7.09% (active) and 99.5% (inactive).

`Oc1c(CN2CCCCC2)ccc2cccnc12`: the growth was 33.6% (inactive) and 30.3% (inactive).

On to `NS(=O)(=O)c1cc2c(cc1Cl)NC(C(Cl)Cl)NS2(=O)=O` (centres undefined), for which the growth was 95.3% (inactive) and 101% (inactive).

`COc1cc2nc(N3CCN(C(=O)C4COc5ccccc5O4)CC3)nc(N)c2cc1OC` (centres undefined): the growth was 108% (inactive) and 97.5% (inactive) and 105% (inactive).
